In all, about 2,100 compounds went through this assay and about 480 (23%) were called active. About 5% were inconclusive and are not listed. These entries were drawn from the full list. Potency and affinity values are given separately. A number with no mark means an inactive call.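 The calls were made as follows: active = fitted curve reaches 40% activation at or below the top valid concentration, in every replicate test; inconclusive = replicate tests disagree on the call; inactive = the rest, including activity in the opposite direction.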
Assay: PGC1a acetylation increase, cellular AlphaLISA – cell-based, cherry-picked samples, set 6, dose response (AID 720513);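 also: cells made to overexpress flag tagged PGC1a plus GCN5 acetyltransferase by viral infection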
Conditions: U2OS PGC1a acetylation AlphaLISA, overnight, 0 = neutral, -100 = inhibitor control; series mostly up to 19.5 µM; activation (acetylation increase): at the top concentration

Row | Structure (SMILES) | activation (acetylation increase)
1 | O=C(CCS(=O)(=O)c1ccc(Cl)cc1)Nc1nccs1 | 12.8%
2 | OC[C@H]1[C@H](c2ccc(C#CC3CCCC3)cc2)[C@@H]2CN(CCC(F)(F)F)CCCCN12 | -58%
3 | COc1ccc(CN(C)C[C@@H]2Oc3ccc(NS(=O)(=O)c4c(C)noc4C)cc3C(=O)N([C@@H](C)CO)C[C@@H]2C)cc1 | 38%
4 | C[C@H]1CCCCO[C@H](CN(C)Cc2ccncc2)[C@@H](C)CN([C@@H](C)CO)C(=O)c2cc(NS(=O)(=O)c3ccccc3)ccc2O1 | -16.6%
5 | O=C1C=CCCN1C(=O)/C=C/c1cccc(C(F)(F)F)c1 | -79.7%
6 | COc1ccc(C#Cc2ccc([C@H]3[C@@H](CO)N4CCCCN(C(=O)Nc5ccc(F)cc5)C[C@H]34)cc2)cc1 | -94.6%
7 | C[C@@H]1CN([C@@H](C)CO)C(=O)Cc2cc(NC(=O)C3CCCCC3)ccc2O[C@@H]1CN(C)Cc1ccc(Cl)c(Cl)c1 | 31.6%
8 | CC(C)CC#Cc1ccc([C@H]2[C@H](CO)N3C(=O)CN(C(=O)Nc4cc(F)ccc4F)C[C@@H]23)cc1 | -34.3%
9 | O=C(COC(=O)c1cc[n+]([O-])cc1)Nc1cccc(Cl)c1Cl | 18.2%
10 | Cc1c(Cl)cccc1Nc1ncccc1C(=O)O | -8.63%
11 | Cc1noc(C)c1NC(=O)N(C)C[C@H]1OCCCC[C@@H](C)Oc2ccc(NC(=O)Cc3ccccc3)cc2C(=O)N([C@@H](C)CO)C[C@@H]1C | -3.05%
12 | C[C@@H]1CN([C@H](C)CO)C(=O)c2cc(NS(=O)(=O)c3cccs3)ccc2O[C@@H]1CN(C)S(=O)(=O)c1ccc(F)cc1 | 2.7%
13 | Cc1ccc(S(=O)(=O)N[C@@H]2CC[C@@H](CCNC(=O)c3ccccc3F)O[C@H]2CO)cc1 | 6.51%
14 | O=C(CSc1nc2ccc(Cl)cc2[nH]1)c1ccc2c(c1)OCO2 | 6.16%
15 | Cn1c(=O)c2cc(S(=O)(=O)NCCC(=O)NCc3ccccc3Cl)ccc2n(C)c1=O | 4.26%
16 | Cc1cc(OCC(=O)NNC(=O)c2cnccn2)cc(C)c1Cl | -4.82%
17 | CCCNC(=O)c1ccc(COc2ccc(Cl)cc2)o1 | 0.816%
18 | O=C(COc1ccc(Br)cc1)NCCNC(=O)c1cccnc1 | 71.5%
19 | CCOc1ccc2nc(NCCCNC(=O)c3cc(OC)c(OC)c(OC)c3)c(C#N)cc2c1 | -5.62%
20 | O=C(C[C@@H]1C[C@@H]2c3cc(NC(=O)Nc4ccccc4F)ccc3O[C@@H]2[C@H](CO)O1)NCc1ccc(Oc2ccccc2)cc1 | 9.89%
21 | CCc1cc2c(N3CCN(c4nnc(CC)s4)CC3)ncnc2s1 | -4.99%
22 | COc1cccc(-c2ccc(C3[C@H]4CNC[C@@H]3N4Cc3ccc4c(c3)OCO4)cc2)c1 (stereo partly drawn) | -12.3%
23 | COc1ccc(-c2ccc(C3[C@@H]4CN(Cc5cc(OC)cc(OC)c5)C[C@H]3N4)cc2)cc1 (stereo partly drawn) | -98.7%
24 | O=C(Nc1ccccc1)C1=C(c2ccccc2)S(=O)(=O)CCS1(=O)=O | -95.9%

Row | Structure (SMILES) | activation (acetylation increase)
25 | Cn1nc(-c2ccccn2)nc2c(=O)n(C)c(=O)nc1-2 | -108%
26 | COc1cc(C(=O)N2CCN(S(=O)(=O)c3cccc(F)c3)CC2)ccc1OCC(=O)N1CCOCC1 | 15.1%
27 | CN(C)c1ccc(C=C2SC(=S)NC2=O)cc1 | -60.6%
28 | CCOC(=O)/C(C#N)=C1/C(=O)N(Cc2ccccc2)c2ccccc21 | 36.9%
29 | CC(=O)c1coc2c1cc(O)c1ccccc12 | -14.2%
30 | CCOCCCNc1nc2c(c(=O)n(C)c(=O)n2C)n1CCCc1ccccc1 | 41%
31 | CCOCCn1c(N2CCN(c3ccccc3)CC2)nc2c1c(=O)n(C)c(=O)n2C | 3.02%
32 | Cn1c(=O)c2c(ncn2CC(=O)O)n(C)c1=O | -6.17%
33 | C/C=C/Cn1c(SCc2ccc(Cl)cc2)nc2c1c(=O)[nH]c(=O)n2C | -18.2%
34 | CSc1nc2c(c(=O)[nH]c(=O)n2C)n1Cc1ccccc1 | -24.9%
35 | CCn1c(Oc2ccccc2F)nc2c1c(=O)n(C)c(=O)n2C | -23%
36 | CC(C)CN1CCN(C(=O)COC(=O)c2ccc(S(C)(=O)=O)c([N+](=O)[O-])c2)CC1 | -74.6%
37 | CCC(=O)N[C@H]1CC[C@H](CC(=O)OC)O[C@H]1CO | -20.6%
38 | CCCc1ccc(C(O)c2ncc(-c3cccc(F)c3)[nH]2)cc1 (stereo not drawn) | 9.11%
39 | COc1ccc(S(=O)(=O)Nc2ccc3c(c2)C(=O)N([C@H](C)CO)C[C@@H](C)[C@H](CN(C)C(=O)Nc2ccc(C(F)(F)F)cc2)OCCCC[C@@H](C)O3)cc1 | -7%
40 | O=C(OCc1nnc(-c2ccccc2)o1)C1=COCCO1 | 5.96%
41 | C=CCn1c(SCc2c(C)noc2C)nc2ccccc2c1=O | -6.19%
42 | C[C@@H]1CN([C@@H](C)CO)S(=O)(=O)c2ccc(-c3ccccc3)cc2O[C@@H]1CN(C)C(=O)c1ccccc1F | -30%
43 | CCn1c(C(C)NC(=O)c2ccccc2C)n[nH]c1=S (stereo not drawn) | 26%
44 | COc1ccc(C#Cc2ccc([C@H]3[C@@H](CO)N4CCCCN(C(=O)Nc5ccccc5)C[C@H]34)cc2)cc1 | -91% [at 21 µM]
45 | O=C(Cn1ncc(Cl)c(Cl)c1=O)NC(=O)NC1CCCCC1 | -38.6%
46 | CO[C@@H]1CN(C)C(=O)c2cc(NC(C)=O)ccc2OC[C@H](C)N(Cc2cc(F)ccc2F)C[C@H]1C | 9.55%
47 | N#C/C(=C/c1ccc(OCc2ccc(C(=O)O)cc2)c(Br)c1)c1cccc(F)c1 | 24.4%
48 | C[C@H]1CN([C@@H](C)CO)S(=O)(=O)c2ccc(Br)cc2O[C@@H]1CN(C)S(=O)(=O)c1ccccc1F | 35.6%

Row | Structure (SMILES) | activation (acetylation increase)
49 | CCN(C[C@@H]1N[C@@H](CO)[C@H]1c1ccc(-c2ccc(F)cc2)cc1)C(=O)CN(C)C | -2.97% [at 21 µM]
50 | COc1ccccc1C#Cc1ccc([C@H]2[C@H](C#N)N(C(=O)C3CCCC3)[C@H]2CO)cc1 | -92%
51 | O=S(=O)(c1ccc(Cl)cc1)c1snnc1-c1ccccc1 | -91.3%
52 | Clc1ccc(-c2csc(N3CCSCC3)n2)cc1 | 28.4%
53 | C[C@@H]1CN([C@@H](C)CO)C(=O)CCCn2cc(nn2)CO[C@H]1CN(C)S(=O)(=O)c1ccccc1 | -19%
54 | CCCn1c(-c2ccccc2)cc(SC)c(C#N)c1=O | -11.4%
55 | COc1c(O)cc(O)c2c(=O)cc(-c3ccccc3)oc12 | -3.89%
56 | C=CCn1c(C)nnc1SCC(=O)NC1CC1 | -11.2%
57 | CC(C)c1ccc(NC(=O)CCNS(=O)(=O)c2cccc3nonc23)cc1 | 25.9%
58 | Cc1cc(C)nc(SCC(=O)OCN2C(=O)c3ccccc3C2=O)n1 | -12.4%
59 | COc1ccccc1NS(=O)(=O)c1cccc(NC(=O)C2CC(=O)N(Cc3ccccc3)C2)c1 (stereo not drawn) | -13.3%
60 | CCN(c1ccccc1)S(=O)(=O)c1ccc(OC)c(NC(=O)Cc2ccc(F)cc2)c1 | 23.9%
61 | CCc1ccc(Nc2nnc(SCC(=O)Nc3ccc(C(=O)O)cc3)s2)cc1 | 7.61%
62 | CCOc1ccccc1C(=O)NCCCCCC(=O)O | -10.7%
63 | COCCNC(=O)CN1CCC(NC(=O)C(C)(C)C)CC1 | -10.4%
64 | O=C(c1cc2ccccc2o1)N1CC=C(c2ccccc2)CC1 | 11.8%
65 | CC1=Nc2ccccc2N=C(NC(=O)CN2CCN(c3ccccc3)CC2)C1c1ccccc1 (stereo not drawn) | 15.8%
66 | COc1cc(C2C(C#N)=C(N)Oc3c2oc(CO)cc3=O)cc(OC)c1OC (stereo not drawn) | 14.7%
67 | CC(C)N1CCc2c(sc(NC(=O)C3CCCCC3)c2C(N)=O)C1 | -11.6%
68 | COC(=O)[C@@]1(Cc2ccccc2CN=[N+]=[N-])N=C(c2ccc(OCCCO)cc2)O[C@H]1c1ccccc1 | -52.1%
69 | Cc1ccccc1-n1nnnc1Sc1nnnn1-c1ccccc1 | -122%
70 | Cc1ccccc1Cn1nc(C)c(NC(=O)c2cc(-c3cccs3)on2)c1C | -5.04%
71 | NC(=O)COC(=O)/C=C/c1ccc2ccccc2n1 | 21.1%
72 | COc1ccc(S(=O)(=O)N2c3ccc(F)cc3CCC2C)cc1 (stereo not drawn) | 32.1%

Row | Structure (SMILES) | activation (acetylation increase)
73 | CCOc1ccc(N2C(=O)Cc3ccccc3C2=O)cc1 | -25.8%
74 | O=C(CCc1nc2ccccc2c(=O)[nH]1)OCC(=O)N1CCc2ccccc21 | 1.36%
75 | CCc1ccc(N2CC(O)=C(c3nc4ccccc4c(=O)[nH]3)C2=N)cc1 | 24.7%
76 | CO[C@H]1CN(C)C(=O)c2ccc(NC(=O)c3ccno3)cc2OC[C@H](C)NC[C@H]1C | 26.5%
77 | Cc1cccc(C)c1NC(=O)CN(C)C(=O)c1cc(S(=O)(=O)N(C)C)ccc1N1CCCC1 | 8.66%
78 | COc1ccccc1C(=O)Nc1ccc2c(c1)nc(CCNC(=O)c1ccco1)n2C | 20.5%
79 | Cc1ccc2nsnc2c1S(=O)(=O)N(Cc1ccco1)Cc1cc2cccc(C)c2[nH]c1=O | 0.899%
80 | CN(Cc1ccccc1)S(=O)(=O)c1ccc(S(=O)(=O)N(Cc2ccc(F)cc2)C2CCCC2)cc1 | 4.54%
81 | COc1ccc(-c2csc(N(CCCN(C)C)C(=O)c3ccc(Br)cc3)n2)cc1 | 34.3%
82 | COc1ccc(-c2csc(N(CCCN(C)C)C(=O)c3cccs3)n2)cc1 | 15.2%
83 | CO[C@H]1CN(C)C(=O)c2cc(NC(C)=O)ccc2OC[C@@H](C)N(CC2CCCCC2)C[C@@H]1C | 20.4%
84 | CC(c1n[nH]c(=S)n1Cc1ccccc1)N(C)C (stereo not drawn) | 7.93%
85 | CCCCSCCCNC(=O)c1cn(C)c2ccc(S(=O)(=O)N3CCCC3)cc2c1=O | 34% [at 10 µM]
86 | O=S(=O)(c1ccc2[nH]ccc2c1)N1CCCCCC1 | -0.576% [at 5 µM]
87 | CCNc1nc(Oc2ccc(C#N)cc2)cc(C(F)(F)F)n1 | 9.53%
88 | COc1ccccc1C(=O)Oc1cc(N)n(S(=O)(=O)c2ccc(C)cc2)n1 | 14.8%
89 | CCOC(=O)C1=C(C)N=C2SC(C(=O)OC)=CC(=O)N2C1c1cccc(OC)c1 (stereo not drawn) | 15.5%
90 | Cn1c(Cl)cnc1C1CC(=O)c2cc(Cl)ccc2O1 (stereo not drawn) | -60.7%
91 | Cc1noc(C)c1NC(=O)N(C)C[C@@H]1Oc2c(NS(=O)(=O)c3cn(C)cn3)cccc2C(=O)N([C@@H](C)CO)C[C@@H]1C | -16.3%
92 | CO[C@@H]1CN(C)C(=O)c2cc(NS(=O)(=O)c3ccc(Cl)cc3)ccc2OC[C@H](C)N(C)C[C@H]1C | 24.4%
93 | CC(C)C#Cc1ccc2c(c1)O[C@@H](CN(C)C(=O)C1CC1)[C@@H](C)CN([C@@H](C)CO)S2(=O)=O | 6.72%

Reference: PubChem BioAssay AID720513 (Broad Institute, 2013)
